What was measured:
Assay in all cases: DAPPL (digital affinity profiling via proximity ligation, sequencing); 10 mM Tris-HCl pH 7.5, 50 mM NaCl, 1 mM DTT, 4% glycerol, room temperature, 30 min; GST-TFs on glutathione beads, 16-mer random dsDNA library, 0.1% formaldehyde crosslink after washing; high values mean tight binding
Settings in all cases: protein: recombinant; tags: N-terminal GST; dsDNA, one strand shown
[1] = biological target: T1, FLI1 (Homo sapiens, UniProt Q01543 1-452)
T1 sequence: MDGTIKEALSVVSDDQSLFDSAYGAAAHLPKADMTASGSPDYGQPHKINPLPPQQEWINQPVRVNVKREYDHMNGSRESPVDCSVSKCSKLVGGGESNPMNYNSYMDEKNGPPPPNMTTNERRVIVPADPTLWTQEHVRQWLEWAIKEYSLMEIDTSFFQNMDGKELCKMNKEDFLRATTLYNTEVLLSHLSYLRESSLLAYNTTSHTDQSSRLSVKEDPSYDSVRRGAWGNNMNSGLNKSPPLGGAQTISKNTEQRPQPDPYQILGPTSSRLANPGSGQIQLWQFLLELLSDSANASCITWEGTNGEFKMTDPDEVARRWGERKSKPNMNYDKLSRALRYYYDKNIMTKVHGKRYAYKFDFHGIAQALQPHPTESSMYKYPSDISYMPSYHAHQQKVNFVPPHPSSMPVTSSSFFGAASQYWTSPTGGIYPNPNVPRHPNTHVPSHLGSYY
Summary of the method: (§1)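 Binding signal is each hexamer's read frequency for a factor divided by its frequency in the tag-only sample. The factors were GST-fused human transcription factors from yeast, captured on glutathione beads, DNA-barcoded and pooled with that sample. Pools were incubated with 200 nmole of a random double-stranded 16-mer DNA library in Tris/NaCl/DTT/glycerol buffer at room temperature for 30 min, then washed, crosslinked with 0.1% formaldehyde, proximity-ligated with BsaI/T4 ligase (1 h, 37 °C), PCR-amplified and sequenced on an Illumina NextSeq500.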

[2] = biological target: T2, ELK1 (Homo sapiens, UniProt P19419 1-428)
T2 sequence: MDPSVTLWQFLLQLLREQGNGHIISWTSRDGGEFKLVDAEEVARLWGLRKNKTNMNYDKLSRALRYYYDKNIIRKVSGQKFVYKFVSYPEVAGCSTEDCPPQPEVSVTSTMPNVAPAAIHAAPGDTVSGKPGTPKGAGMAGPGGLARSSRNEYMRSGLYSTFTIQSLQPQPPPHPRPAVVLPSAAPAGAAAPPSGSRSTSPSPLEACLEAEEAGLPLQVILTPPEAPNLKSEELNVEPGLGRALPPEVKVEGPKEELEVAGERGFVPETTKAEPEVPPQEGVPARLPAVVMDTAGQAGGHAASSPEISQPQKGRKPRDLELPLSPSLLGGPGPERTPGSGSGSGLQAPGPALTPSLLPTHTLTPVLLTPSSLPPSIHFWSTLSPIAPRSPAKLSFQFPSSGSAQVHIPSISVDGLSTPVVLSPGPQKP
Summary of the method: as §1

[3] = biological target: T3, GABPA (Homo sapiens, UniProt Q06546 1-454)
T3 sequence: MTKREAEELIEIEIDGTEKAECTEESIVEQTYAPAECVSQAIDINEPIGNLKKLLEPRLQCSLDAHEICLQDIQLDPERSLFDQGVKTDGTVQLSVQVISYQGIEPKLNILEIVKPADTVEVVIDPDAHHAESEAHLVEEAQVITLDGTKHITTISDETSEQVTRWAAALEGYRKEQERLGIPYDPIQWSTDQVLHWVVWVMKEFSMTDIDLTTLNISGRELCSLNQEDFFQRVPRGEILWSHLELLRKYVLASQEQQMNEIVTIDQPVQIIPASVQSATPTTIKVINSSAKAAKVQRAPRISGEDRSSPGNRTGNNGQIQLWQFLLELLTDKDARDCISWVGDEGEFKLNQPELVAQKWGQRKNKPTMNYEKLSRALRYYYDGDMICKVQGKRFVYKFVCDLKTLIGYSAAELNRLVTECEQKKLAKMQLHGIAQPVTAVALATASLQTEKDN
Summary of the method: as §1

[4] = biological target: T4, ERG (Homo sapiens, UniProt P11308 1-479)
T4 sequence: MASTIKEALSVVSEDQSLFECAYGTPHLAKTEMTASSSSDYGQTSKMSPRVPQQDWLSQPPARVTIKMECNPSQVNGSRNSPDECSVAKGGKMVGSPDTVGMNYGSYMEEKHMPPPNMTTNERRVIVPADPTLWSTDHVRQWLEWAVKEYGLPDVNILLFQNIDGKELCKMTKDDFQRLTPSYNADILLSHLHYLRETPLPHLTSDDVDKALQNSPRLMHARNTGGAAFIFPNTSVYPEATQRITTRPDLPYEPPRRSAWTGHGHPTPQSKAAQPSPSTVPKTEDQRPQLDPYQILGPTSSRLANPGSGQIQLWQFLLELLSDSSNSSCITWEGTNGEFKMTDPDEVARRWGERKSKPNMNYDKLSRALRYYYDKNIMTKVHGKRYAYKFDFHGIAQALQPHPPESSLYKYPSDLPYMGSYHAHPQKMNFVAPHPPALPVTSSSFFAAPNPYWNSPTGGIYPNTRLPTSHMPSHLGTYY
Summary of the method: as §1

[5] = biological target: ELF1 (Homo sapiens, UniProt P32519 1-619)
Sequence of ELF1 (P32519 whole entry): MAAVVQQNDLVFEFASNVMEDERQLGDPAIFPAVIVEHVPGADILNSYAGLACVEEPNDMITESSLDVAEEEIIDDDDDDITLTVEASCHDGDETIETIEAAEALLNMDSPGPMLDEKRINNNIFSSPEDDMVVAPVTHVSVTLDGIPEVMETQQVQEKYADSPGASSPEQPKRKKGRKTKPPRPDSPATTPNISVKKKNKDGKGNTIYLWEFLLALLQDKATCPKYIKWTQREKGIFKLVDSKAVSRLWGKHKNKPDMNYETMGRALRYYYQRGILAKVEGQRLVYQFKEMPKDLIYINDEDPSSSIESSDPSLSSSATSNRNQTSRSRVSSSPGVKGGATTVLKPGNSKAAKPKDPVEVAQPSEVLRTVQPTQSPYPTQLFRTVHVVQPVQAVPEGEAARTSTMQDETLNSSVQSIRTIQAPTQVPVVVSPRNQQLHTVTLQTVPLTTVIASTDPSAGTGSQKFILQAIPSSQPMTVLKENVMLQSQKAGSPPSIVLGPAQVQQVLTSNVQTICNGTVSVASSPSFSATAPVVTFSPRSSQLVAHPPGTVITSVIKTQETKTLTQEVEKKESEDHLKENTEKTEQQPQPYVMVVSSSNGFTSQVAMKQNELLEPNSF
Summary of the method: as §1

[6] = biological target: T5, EHF (Homo sapiens, UniProt Q9NZC4 1-300)
T5 sequence: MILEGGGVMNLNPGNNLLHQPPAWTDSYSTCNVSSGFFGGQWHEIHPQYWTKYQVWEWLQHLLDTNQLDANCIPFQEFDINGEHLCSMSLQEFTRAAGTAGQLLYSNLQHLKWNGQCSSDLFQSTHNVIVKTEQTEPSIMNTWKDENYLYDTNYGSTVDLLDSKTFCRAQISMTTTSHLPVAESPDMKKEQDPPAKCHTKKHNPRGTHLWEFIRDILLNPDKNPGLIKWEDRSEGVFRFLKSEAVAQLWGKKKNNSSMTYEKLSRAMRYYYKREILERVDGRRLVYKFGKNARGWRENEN
Summary of the method: as §1

[7] = biological target: SPI1 (Homo sapiens, UniProt P17947 1-270)
Summary of the method: as §1

[8] = biological target: SPIB (Homo sapiens, UniProt Q01892 1-262)
Sequence of SPIB (Q01892 whole entry): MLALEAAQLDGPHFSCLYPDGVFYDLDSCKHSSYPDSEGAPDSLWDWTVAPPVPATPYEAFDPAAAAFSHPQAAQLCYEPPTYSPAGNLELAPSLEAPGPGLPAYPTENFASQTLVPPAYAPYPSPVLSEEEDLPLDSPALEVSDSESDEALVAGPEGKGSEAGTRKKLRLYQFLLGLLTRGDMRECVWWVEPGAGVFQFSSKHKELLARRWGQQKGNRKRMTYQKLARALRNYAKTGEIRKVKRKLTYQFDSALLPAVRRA
Summary of the method: as §1

[9] = biological target: T6, ELK3 (Homo sapiens, UniProt P41970 1-407)
T6 sequence: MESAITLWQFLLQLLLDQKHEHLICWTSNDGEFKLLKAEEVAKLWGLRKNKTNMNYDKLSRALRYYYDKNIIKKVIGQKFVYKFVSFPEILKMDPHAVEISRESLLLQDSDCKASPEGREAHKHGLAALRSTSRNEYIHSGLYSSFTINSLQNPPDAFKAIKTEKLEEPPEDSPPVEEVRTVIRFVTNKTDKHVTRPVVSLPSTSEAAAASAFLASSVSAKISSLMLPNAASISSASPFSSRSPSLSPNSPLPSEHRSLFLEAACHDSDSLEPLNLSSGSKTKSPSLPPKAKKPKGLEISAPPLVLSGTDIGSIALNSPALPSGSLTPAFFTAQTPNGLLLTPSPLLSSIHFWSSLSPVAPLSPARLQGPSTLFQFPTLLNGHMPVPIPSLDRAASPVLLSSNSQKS
Summary of the method: as §1

Sequence	binding signal [1]	binding signal [2]	binding signal [3]	binding signal [4]	binding signal [5]	binding signal [6]	binding signal [7]	binding signal [8]	binding signal [9]
TTCGCC	1.26 fold enrichment (6-mer frequency, TF over GST control)	1.28 fold enrichment (6-mer frequency, TF over GST control)	1.2 fold enrichment (6-mer frequency, TF over GST control)	1.15 fold enrichment (6-mer frequency, TF over GST control)	1.15 fold enrichment (6-mer frequency, TF over GST control)	1.11 fold enrichment (6-mer frequency, TF over GST control)	1.1 fold enrichment (6-mer frequency, TF over GST control)	1.14 fold enrichment (6-mer frequency, TF over GST control)	1.08 fold enrichment (6-mer frequency, TF over GST control)
ATCTTG	1.35 fold enrichment (6-mer frequency, TF over GST control)	1.38 fold enrichment (6-mer frequency, TF over GST control)	1.27 fold enrichment (6-mer frequency, TF over GST control)	1.39 fold enrichment (6-mer frequency, TF over GST control)	1.33 fold enrichment (6-mer frequency, TF over GST control)	1.35 fold enrichment (6-mer frequency, TF over GST control)	1.3 fold enrichment (6-mer frequency, TF over GST control)	1.31 fold enrichment (6-mer frequency, TF over GST control)	1.41 fold enrichment (6-mer frequency, TF over GST control)
CCTATA	1.35 fold enrichment (6-mer frequency, TF over GST control)	1.29 fold enrichment (6-mer frequency, TF over GST control)	1.42 fold enrichment (6-mer frequency, TF over GST control)	1.3 fold enrichment (6-mer frequency, TF over GST control)	1.39 fold enrichment (6-mer frequency, TF over GST control)	1.28 fold enrichment (6-mer frequency, TF over GST control)	1.28 fold enrichment (6-mer frequency, TF over GST control)	1.34 fold enrichment (6-mer frequency, TF over GST control)	1.32 fold enrichment (6-mer frequency, TF over GST control)
ACTTTC	1.55 fold enrichment (6-mer frequency, TF over GST control)	1.65 fold enrichment (6-mer frequency, TF over GST control)	1.59 fold enrichment (6-mer frequency, TF over GST control)	1.46 fold enrichment (6-mer frequency, TF over GST control)	1.63 fold enrichment (6-mer frequency, TF over GST control)	1.59 fold enrichment (6-mer frequency, TF over GST control)	1.66 fold enrichment (6-mer frequency, TF over GST control)	1.7 fold enrichment (6-mer frequency, TF over GST control)	1.62 fold enrichment (6-mer frequency, TF over GST control)
CAAAAT	1.16 fold enrichment (6-mer frequency, TF over GST control)	1.11 fold enrichment (6-mer frequency, TF over GST control)	1.2 fold enrichment (6-mer frequency, TF over GST control)	1.27 fold enrichment (6-mer frequency, TF over GST control)	1.18 fold enrichment (6-mer frequency, TF over GST control)	1.16 fold enrichment (6-mer frequency, TF over GST control)	1.28 fold enrichment (6-mer frequency, TF over GST control)	1.18 fold enrichment (6-mer frequency, TF over GST control)	1.21 fold enrichment (6-mer frequency, TF over GST control)
TAACCC	1.31 fold enrichment (6-mer frequency, TF over GST control)	1.4 fold enrichment (6-mer frequency, TF over GST control)	1.25 fold enrichment (6-mer frequency, TF over GST control)	1.23 fold enrichment (6-mer frequency, TF over GST control)	1.28 fold enrichment (6-mer frequency, TF over GST control)	1.25 fold enrichment (6-mer frequency, TF over GST control)	1.18 fold enrichment (6-mer frequency, TF over GST control)	1.21 fold enrichment (6-mer frequency, TF over GST control)	1.38 fold enrichment (6-mer frequency, TF over GST control)
GATGGC	1.27 fold enrichment (6-mer frequency, TF over GST control)	1.36 fold enrichment (6-mer frequency, TF over GST control)	1.34 fold enrichment (6-mer frequency, TF over GST control)	1.3 fold enrichment (6-mer frequency, TF over GST control)	1.34 fold enrichment (6-mer frequency, TF over GST control)	1.33 fold enrichment (6-mer frequency, TF over GST control)	1.37 fold enrichment (6-mer frequency, TF over GST control)	1.41 fold enrichment (6-mer frequency, TF over GST control)	1.19 fold enrichment (6-mer frequency, TF over GST control)
TGACCC	1.34 fold enrichment (6-mer frequency, TF over GST control)	1.29 fold enrichment (6-mer frequency, TF over GST control)	1.38 fold enrichment (6-mer frequency, TF over GST control)	1.4 fold enrichment (6-mer frequency, TF over GST control)	1.43 fold enrichment (6-mer frequency, TF over GST control)	1.51 fold enrichment (6-mer frequency, TF over GST control)	1.26 fold enrichment (6-mer frequency, TF over GST control)	1.3 fold enrichment (6-mer frequency, TF over GST control)	1.4 fold enrichment (6-mer frequency, TF over GST control)
